Data published in the supplement of paper PMC10127200.
Counter-ions that a name gives are not always drawn.

Test system: A549
Assay: Euclidean distance of Cell Painting phenotypic profile (signed KS, 77 features) to DMSO centroid (dimensionless distance); 5 or 10 uM (library dependent); higher = stronger phenotypic change vs DMSO (phenoactivity)
Conditions: 48 h
Outline: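 At 10 or 5 uM, as set by the library, and 0.1% DMSO final, compounds were applied for 48 h to five cancer lines and one healthy fibroblast line. Stained cells were imaged confocally at 20X in 9 fields per well, and Harmony extracted 77 features scored as signed Kolmogorov-Smirnov statistics against vehicle wells on the same plate. Profiles underwent plate-position correction, correlation weighting and replicate averaging at the top dose. Phenoactivity is the Euclidean distance from each such profile to the median vehicle profile.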

SMILES | Euclidean distance
CN(C)c1ccc(O)c2c1C[C@H]1C[C@H]3[C@H](N(C)C)C(O)=C(C(N)=O)C(=O)[C@@]3(O)C(O)=C1C2=O [Minocycline HCl] | 1.38
Clc1ccc(CCCOCCCN2CCCCC2)cc1 [Pitolisant hydrochloride] | 0.836
Clc1ccc(C(c2ccccc2Cl)C(Cl)Cl)cc1 (stereo not given) [Mitotane] | 0.919
CCOCC(O)COc1ccc(NC(=O)CC[S+](C)C)cc1 (stereo not given) [Suplatast Tosylate] | 1.01
Cc1onc(-c2ccccc2)c1C(=O)N[C@@H]1C(=O)N2[C@@H]1SC(C)(C)[C@@H]2C(=O)O [Oxacillin sodium monohydrate] | 1.09
NCC(=O)CCC(=O)O [5-Aminolevulinic acid HCl] | 0.994
NS(=O)(=O)c1cc2c(cc1Cl)NC(C1CC3C=CC1C3)NS2(=O)=O (stereo not given) [Cyclothiazide] | 0.917
CC(C)N1CCN(Cc2cnc(-c3cc(-c4cccc5[nH]ccc45)cc4[nH]ncc34)o2)CC1 | 3.89
CC1(C)O[C@H]2CC(=O)OC[C@]23[C@H]2CC[C@@]4(C)[C@H](c5ccoc5)OC(=O)[C@H]5O[C@]54[C@]2(C)C(=O)C[C@@H]13 [Limonin] | 0.714
COc1ccc(C2CC(=O)c3c(O)cc(OC4OC(COC5OC(C)C(O)C(O)C5O)C(O)C(O)C4O)cc3O2)cc1OC (stereo not given) [Methyl-Hesperidin] | 0.527
CC1(C)S[C@@H]2[C@H](NC(=O)Cc3ccccc3)C(=O)N2[C@H]1C(=O)O.CCN(CC)CCOC(=O)c1ccc(N)cc1 [Penicillin G Procaine] | 0.676
CN1CCCN=C1/C=C/c1cccs1 [Pyrantel Pamoate] | 0.995
O=C(Nc1ccc(-c2ccnc(Nc3ccc(N4CCOCC4)cc3)n2)cc1)C1CCCN1 (stereo not given) | 1.49
NC(=O)[C@@H]1CC[C@@H]2CN1C(=O)N2OS(=O)(=O)O [Avibactam sodium] | 0.85
CC(C)(C(=O)c1cccnc1)c1cccnc1 [Metyrapone] | 1.55
O=C(OC[C@H]1O[C@@H](OC(=O)c2cc(O)c(O)c(OC(=O)c3cc(O)c(O)c(O)c3)c2)[C@H](OC(=O)c2cc(O)c(O)c(OC(=O)c3cc(O)c(O)c(O)c3)c2)[C@@H](OC(=O)c2cc(O)c(O)c(OC(=O)c3cc(O)c(O)c(O)c3)c2)[C@@H]1OC(=O)c1cc(O)c(O)c(OC(=O)c2cc(O)c(O)c(O)c2)c1)c1cc(O)c(O)c(OC(=O)c2cc(O)c(O)c(O)c2)c1 [Tannic acid] | 1.44
CN(C)CCOc1ccc(/C(=C(/CCCl)c2ccccc2)c2ccccc2)cc1 [Toremifene Citrate] | 1.56
O=C(O[C@H]1CN2CCC1CC2)N1CCc2ccccc2[C@@H]1c1ccccc1 [Solifenacin succinate] | 1.56
CCN(c1cc(-c2ccc(CN3CCOCC3)cc2)cc(C(=O)NCc2c(C)cc(C)[nH]c2=O)c1C)C1CCOCC1 [Tazemetostat (EPZ-6438)] | 1.2
CC(C)(Oc1ccc(C(=O)c2ccc(Cl)cc2)cc1)C(=O)O [Choline Fenofibrate] | 0.724

SMILES | Euclidean distance
CC(C)(O)CC(=O)NCCn1ccc2ncnc(Nc3ccc(Oc4cccc(C(F)(F)F)c4)c(Cl)c3)c21 | 2.02
O=C(c1cccc(Cl)c1F)N1CCN(Cc2cccc(Nc3nccs3)n2)CC1 | 3.18
C[N+](C)(C)CCOC(N)=O [Carbachol] | 1.19
CC(C)OC(=O)CCC/C=C\C[C@@H]1[C@@H](/C=C/[C@@H](O)COc2cccc(C(F)(F)F)c2)[C@H](O)C[C@@H]1O [Travoprost] | 0.886
CCOc1cc(N)c(Cl)cc1C(=O)NCC1CN(Cc2ccc(F)cc2)CCO1 (stereo not given) [Mosapride] | 0.542
CC1(C)C2CCC1(C)C(O)C2 (stereo not given) [Borneol] | 0.812
Nc1nc(F)nc2c1ncn2[C@@H]1O[C@H](CO)[C@@H](O)[C@@H]1O [Fludarabine] | 1.6
NNc1nncc2ccccc12 [Hydralazine HCl] | 1.23
CC(C)Cc1ccc(C(C)C(=O)OCc2ccccn2)cc1 (stereo not given) [Ibuprofen piconol] | 0.595
CC(C)(Sc1cc(C(C)(C)C)c(O)c(C(C)(C)C)c1)Sc1cc(C(C)(C)C)c(O)c(C(C)(C)C)c1 [Probucol] | 0.681
CC(C)c1cc(C(=O)N2Cc3ccc(CN4CCN(C)CC4)cc3C2)c(O)cc1O | 2.81
CN1[C@@H](CC(=O)c2ccccc2)CCC[C@H]1C[C@H](O)c1ccccc1 [Lobeline hydrochloride] | 0.739
COc1cc2c(cc1OC)[C@H]1C[C@@H](OC(=O)[C@@H](N)C(C)C)[C@H](CC(C)C)CN1CC2 [Valbenazine tosylate] | 0.503
Cc1c(C(=O)N2CCOc3ccc(-c4ccc(N)nc4)cc3C2)ccc(S(C)(=O)=O)c1F | 2.65
C[C@@H](c1ncncc1F)[C@](O)(Cn1cncn1)c1ccc(F)cc1F [Voriconazole] | 1.17
CN(C)CC/C=C1/c2ccccc2COc2ccc(CC(=O)O)cc21 [Olopatadine HCl] | 0.745
NCC(=O)Nc1ccc(-n2nc(C(F)(F)F)cc2-c2ccc3c(ccc4ccccc43)c2)cc1 | 1.4
COc1cc2c(Oc3ccc(NC(=O)C4(C(=O)Nc5ccc(F)cc5)CC4)cc3F)ccnc2cc1OCCCN1CCOCC1 | 2.06
Cc1cn([C@H]2C[C@H](N=[N+]=[N-])[C@@H](CO)O2)c(=O)[nH]c1=O [Zidovudine] | 0.708
COc1cc2nc(N3CCN(C(=O)c4ccco4)CC3)nc(N)c2cc1OC [Prazosin HCl] | 0.676
